Experimental findings from PubChem BioAssay (NCATS) are described below.

Molecules are shown by their SMILES. Results filed as inconclusive are left out. Unmarked numbers belong to inactive results. Activity calls are given as the source filed them. Calls come from the whole dose curve; as a rule, active = well fitted curve in the direction sought with a large enough effect; inconclusive = small, poorly fitted or top-dose-only effect, or another doubt; inactive = no such curve, though single readings can be large; an effect the other way counts as inactive or inconclusive.

A short description of assay [1]: Primary qHTS for inhibitors of nuclear receptor binding SET domain protein 2 (NSD2) in an isogenic RCH-ACV NSD2 p.E1099K mutant (9B) (AID 1645876). In general terms: qHTS replaces the single test concentration by a dilution series.
The nature of assay [2]: Primary qHTS for inhibitors of nuclear receptor binding SET domain protein 2 (NSD2) in an RCH-ACV wild type WT cells (2C) (AID 1645877).
% is set by controls: 0 for no effect and ±100 for the full control effect; potency is the fitted concentration of half-maximal effect.
Note: nearly all actives have a fitted effect of over 70% in size.

`COC(=O)CC(O)CC(O)/C=C/c1c(C)ccc2c1C(O)CC(C)C2` (stereo unspecified): the Potency entry in assay [1] and in assay [2] was “inactive” in each case.
In the case of `CCNC(=O)C1OC(n2cnc3c(N)nc(NCCc4ccc(CCC(=O)O)cc4)nc32)C(O)C1O` (stereo unspecified), the Potency result in assay [1] and in assay [2] was “inactive” each time.
On to `COC(=O)c1ccccc1O[C@@H]1O[C@H](CO)[C@@H](O)[C@H](O)[C@H]1O[C@@H]1O[C@@H](C)[C@H](O)[C@@H](O)[C@H]1O`, for which the Potency entry in assay [1] and in assay [2] was “inactive” each time.
Take `CO[C@@H](C)Cn1c(=O)n(C)c2cnc3ccc(-c4cncc(C(C)(C)O)c4)cc3c21`: the Potency in assay [1] and in assay [2] was 166 nM (active) throughout.
Take `CC(=O)CC1CCC(C(C)C(=O)OCC(O)CO)O1` (stereo unspecified): the Potency entry in assay [1] and in assay [2] was “inactive” in each case.
Turning to `C[C@@H]1O[C@@H](OC[C@H]2O[C@@H](Oc3cc(O)cc4c3C(=O)C(O)(Cc3ccc(O)cc3)O4)[C@H](O)[C@@H](O)[C@@H]2O)[C@H](O)[C@H](O)[C@H]1O` (stereo partly specified), the Potency entry in assay [1] and in assay [2] was “inactive” each time.
As for `COc1cc([C@H]2c3cc(O)c(OC)cc3C[C@@H](CO[C@@H]3O[C@H](CO)[C@@H](O)[C@H](O)[C@H]3O)[C@@H]2CO)ccc1O`, the Potency entry in assay [1] and in assay [2] was “inactive” in each case.
With `C[C@@H]1O[C@@H](O[C@H]2[C@H](O)[C@@H](O)[C@H](OC[C@H]3O[C@@H](OC(=O)[C@]45CCC(C)(C)C[C@H]4C4=CCC6[C@@]7(C)CC[C@H](O[C@@H]8OC[C@H](O)[C@H](O[C@@H]9O[C@H](CO)[C@@H](O)[C@H](O)[C@H]9O)[C@H]8O)[C@@](C)(CO)C7CC[C@@]6(C)[C@]4(C)CC5)[C@H](O)[C@@H](O)[C@@H]3O)O[C@@H]2CO)[C@H](O)[C@H](O)[C@H]1O` (stereo partly specified), in assay [1], the activity change, negative = viability loss is 0.607% [at 9.23 µM]. The outcome in assay [2] was “inactive [at 9.23 µM]”.
`CC1CC(O)/C=C/C(O)C(O)CC(=O)Cc2c(Cl)c(O)cc(O)c2C(=O)O1` (stereo unspecified): the Potency result in assay [1] and in assay [2] was “inactive” throughout.
As to `CCC1C(=O)N(C)c2cnc(Nc3ccc(C(=O)NC4CCC(N5CCN(CC6CC6)CC5)CC4)cc3OC)nc2N1C(C)C` (stereo unspecified), the Potency in assay [1] is 18.3 nM (active); in assay [2], 25.8 nM (active).
`CCCOC(c1cc2nccc(C(=O)O)c2[nH]1)c1ccccc1Cl` (stereo unspecified): the Potency entry in assay [1] and in assay [2] was “inactive” in each case.
Regarding `CC1=CC(=O)CC(C)(C)C1/C=C/C(C)O[C@@H]1O[C@H](CO)[C@@H](O)[C@H](O)[C@H]1O[C@@H]1OC[C@](O)(CO)[C@H]1O` (stereo partly specified), the Potency entry in assay [1] and in assay [2] was “inactive” in each case.
Regarding `C[C@@H]1O[C@@H](O[C@H]2[C@@H](OC(=O)[C@]34CCC(C)(C)CC3C3=CCC5[C@@]6(C)C[C@H](O)[C@H](O[C@@H]7O[C@H](C(=O)O)[C@@H](O)[C@H](O)[C@H]7O)[C@@](C)(C(=O)O)C6CC[C@@]5(C)[C@]3(C)CC4)OC[C@H](O)[C@@H]2O)[C@H](O)[C@H](O)[C@H]1O[C@@H]1OC[C@@H](O)[C@H](O)[C@H]1O` (stereo partly specified), the activity change, negative = viability loss in assay [1] was -12% [at 9.23 µM]. In assay [2], the activity change, negative = cell killing was -16.7% [at 9.23 µM].
For the compound `CC(C)CN(C[C@@H](O)[C@H](Cc1ccccc1)NC(=O)O[C@@H]1CO[C@H]2OCC[C@H]21)S(=O)(=O)c1ccc(N)cc1`, the Potency result in assay [1] and in assay [2] was “inactive” each time.
On to `OCc1ccc(O[C@@H]2O[C@H](CO)[C@@H](O)[C@H](O)[C@H]2O)cc1`, for which the Potency entry in assay [1] and in assay [2] was “inactive” each time.
With `CC1OC(OC2CCC3(C)C(CCC4(C)C3CC=C3C5CC(C)(C)CCC5(C(=O)OC5OC(CO)C(O)C(O)C5O)CCC34C(=O)O)C2(C)C)C(O)C(O)C1O` (stereo unspecified), the Potency entry in assay [1] and in assay [2] was “inactive” each time.
Turning to `C=C[C@@H]1[C@H](O[C@@H]2O[C@H](CO)[C@@H](O)[C@H](O)[C@H]2O)OC=C(C(=O)O)[C@H]1CCOC(=O)/C=C/c1ccc(O)c(O)c1`, the Potency result in assay [1] and in assay [2] was “inactive” each time.
Regarding `COc1cc(O)cc(C)c1C(=O)O[C@H]1[C@@H](OC(C)=O)[C@H](n2ccc(=O)[nH]c2=O)O[C@@H]1CO`, the Potency entry in assay [1] and in assay [2] was “inactive” in each case.
In the case of `C/C=C(\C)C(=O)OCC1OC(OC2OC(COC(=O)/C(C)=C/C)C(OC3OC(CO)C(OC(=O)/C(C)=C/C)C(OC(=O)/C(C)=C/C)C3O)C(O)C2O)C(O)C(O)C1OC1OC(CO)C(OC(=O)/C(C)=C/C)C(OC(=O)/C(C)=C/C)C1O` (stereo unspecified), the activity change, negative = viability loss in assay [1] was -4.2% [at 9.23 µM]. In assay [2], the activity change, negative = cell killing is -15.3% [at 9.23 µM].
As to `CC(=O)N[C@@H](C(=O)O[C@H]1CCC(C)(C)[C@@H]2CCC3=C(COC3=O)[C@@]12C)C(C)C`, the Potency result in assay [1] and in assay [2] was “inactive” in each case.
Regarding `CC(C)C(C(=O)N(C)C(C)C(N)=O)N(C)C(=O)C1CCCN1C(=O)/C=C/C=C/C(O)C(C)O` (stereo unspecified), the Potency result in assay [1] and in assay [2] was “inactive” each time.
In the case of `C=CCC1=C[C@]2(OC)[C@H](C)[C@@H](c3ccc(O)c(OC)c3)O[C@]2(OC)CC1=O`, the Potency entry in assay [1] and in assay [2] was “inactive” throughout.
Take `COC1CC(O[C@H]2CC[C@@]3(C)C(=CC[C@]4(O)C3[C@H](OC(C)=O)[C@@H](OC(=O)c3ccccc3)[C@]3(C)[C@@H](C(C)=O)CC[C@@]34O)C2)OC(C)C1OC1CC(OC)C(OC2CC(OC)C(OC3OC(C)C(OC4OC(CO)C(O)C(O)C4O)C(OC)C3O)C(C)O2)C(C)O1` (stereo partly specified): the activity change, negative = viability loss in assay [1] was -11.2% [at 9.23 µM]. For the same compound, the activity change, negative = cell killing in assay [2] is -8.43% [at 9.23 µM].
For `C=CC/C=C\C/C=C\CCCCCCCc1cccc(O)c1C(=O)O`, the Potency result in assay [1] and in assay [2] was “inactive” throughout.
For the compound `COc1ccc(C(O)C(C)OC2OC(CO)C(O)C(O)C2O)cc1` (stereo unspecified), the Potency entry in assay [1] and in assay [2] was “inactive” each time.
As to `COc1ccc(/C=C\C(=O)O)c(O[C@@H]2O[C@H](CO)[C@@H](O)[C@H](O)[C@H]2O)c1`, the Potency result in assay [1] and in assay [2] was “inactive” each time.
In the case of `C[C@@H]1C(=O)O[C@H]2C[C@]34[C@H]5C[C@@H](C(C)(C)C)[C@]36[C@@H](OC(=O)[C@H]6O)O[C@]4(C(=O)O5)[C@]21O`, the Potency entry in assay [1] and in assay [2] was “inactive” throughout.
Regarding `CC1CCC2(OC1)OC1CC3C4CC=C5CC(O)CC(O[C@@H]6OC[C@@H](O)[C@H](O)[C@H]6O)C5(C)C4CCC3(C)C1(O)C2C` (stereo partly specified), the Potency result in assay [1] and in assay [2] was “inactive” in each case.
As for `C[C@@H]1[C@H]2[C@H](O[C@@H]3O[C@H](CO)[C@@H](O)[C@H](O)[C@H]3O)OC=C(C(=O)O)[C@H]2C[C@@H]1O`, the Potency entry in assay [1] and in assay [2] was “inactive” throughout.
In the case of `O=C(OCC1=CC(O)C2C=CO[C@@H](O[C@@H]3O[C@H](CO)[C@@H](O)[C@H](O)[C@H]3O)C12)c1ccccc1` (stereo partly specified), the Potency result in assay [1] and in assay [2] was “inactive” in each case.
On to `O=C(O)c1cc2cccc([N+](=O)[O-])c2[nH]1`, for which the Potency entry in assay [1] and in assay [2] was “inactive” throughout.
`C=CC(C)(C)C12C=C(OC)C(=O)N3C(C(C)C)C(=O)NC31N(OC)c1ccccc12` (stereo unspecified): the Potency entry in assay [1] and in assay [2] was “inactive” in each case.
As to `CC(=O)CCC1=C(C)C(O[C@@H]2O[C@H](CO)[C@@H](O)[C@H](O)[C@H]2O)C(O)CC1(C)C` (stereo partly specified), the Potency entry in assay [1] and in assay [2] was “inactive” in each case.
With `COc1c(C)c(OCC(O)C(C)(C)O)cc2c1COC2=O` (stereo unspecified), the Potency result in assay [1] and in assay [2] was “inactive” throughout.
As for `C=C(C)C1CCC2(C(=O)O)CCC3(C(=O)O)C(CCC4C5(C)CCC(O)C(C)(C(=O)O)C5CCC43C)C12` (stereo unspecified), the Potency entry in assay [1] and in assay [2] was “inactive” each time.
As to `C1CCC[C@H]2CCCN3CC[C@@H](CCCCCC[C@@H]4CCCN5CC[C@@H](CC1)O[C@@H]45)O[C@@H]23`, the activity change, negative = viability loss in assay [1] is -4.42% [at 0.177 µM]. Further, the activity change, negative = cell killing in assay [2] is -1.13% [at 0.177 µM].
Turning to `COC(=O)C[C@H]1C(C)(C)[C@H](OC(C)=O)C2CC3=C4CC(=O)O[C@@H](c5ccoc5)[C@]4(C)CCC3[C@@]1(C)C2=O` (stereo partly specified), the Potency result in assay [1] and in assay [2] was “inactive” throughout.
`O=C1NC2CCc3nc4ccccc4c(=O)n3C2=Nc2ccccc21` (stereo unspecified): the Potency result in assay [1] and in assay [2] was “inactive” in each case.
